Inconclusive results are not listed. The source made the active and inactive calls. Unless noted, calls come from the whole dose curve; as a rule, active = well fitted curve in the direction sought with a large enough effect; inconclusive = small, poorly fitted or top-dose-only effect, or another doubt; inactive = no such curve, though single readings can be large; an effect the other way counts as inactive or inconclusive.
How the values were obtained:
[1] = Cell Viability - BJ (AID 421; calls by dose curve;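 note: potency is the fitted concentration of half-maximal effect; cells exposed to compound for 40 hours at 37 °C before readout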); details: BJ fibroblast viability, qHTS
Procedure, shortened: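 Luminescent ATP signal (CellTiter-Glo, 20 min at room temperature) served as the read-out of viable BJ cells after 40 hours of compound treatment. Responses were scaled between DMSO and 100 uM tamoxifen, and AC50 values were obtained by Hill modeling.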

[2] = Cell Viability - Hek293 (AID 427;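 active = compounds whose dose-response curve shows a full or clear partial loss of cell viability, called from curve shape rather than a numeric limit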;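 note: potency is the fitted concentration of half-maximal effect; cells exposed to compound for 40 hours at 37 °C before reading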); details: qHTS
Procedure, shortened: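 Luminescent ATP read-out (CellTiter-Glo, 20 min RT) after 40 hr compound exposure at 37 °C in complete medium. Signal normalized to DMSO (basal) and 100 uM tamoxifen (100% inhibition); concentration-response fitted with the standard Hill equation to give AC50.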

[3] = Cell Viability - HepG2 (AID 433; calls by dose curve;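 note: potency is the fitted concentration of half-maximal effect; potency for ATP loss meaning cytotoxicity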); details: qHTS
Procedure, shortened: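 ATP luminescence (CellTiter-Glo) after 40 h compound exposure, 37 °C, HepG2, 1500 cells/well, complete medium. Normalized: DMSO = basal, 100 uM tamoxifen = 100% inhibition. AC50 via standard Hill equation.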

[4] = Cell Viability - MRC5 (AID 434; calls by dose curve;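 note: potency is the fitted concentration of half-maximal effect; potency reflects cytotoxicity seen as loss of intracellular ATP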); details: MRC5 lung fibroblast viability, qHTS
Procedure, shortened: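 MRC5 normal human lung fibroblasts, 1500 cells/well, exposed to compound for 40 hr at 37 C. Cellular ATP was read by CellTiter-Glo luminescence; data normalized to DMSO and 100 uM tamoxifen, with AC50 from Hill fits.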

[5] = Cell Viability - SK-N-SH (AID 435; calls by dose curve; note: potency is the fitted concentration of half-maximal effect); details: SK-N-SH neuroblastoma cell viability qHTS
Procedure, shortened: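 CellTiter-Glo ATP luminescence, 20 min RT read; cells pre-plated 5 hr, compound 40 hr at 37 °C, 1500 cells/well, complete medium. Normalized DMSO = 0, 100 uM tamoxifen = 100% inhibition; Hill-fit AC50.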

[6] = target: Mitogen-activated protein kinase 10 (Mus musculus) (UniProt Q61831); test: JNK3 AlphaScreen Assay (AID 530; active = well fitted curve in either direction with a large enough effect, not every such curve was filed as active;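 note: kinase came from lysate of stimulated human HepG2 cells; signal reports phosphorylation of biotinylated GST-cJun 1-79 at Ser73 with 10 µM ATP; % is set by controls: 0 for no effect and ±100 for the full control effect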)
Procedure, shortened: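 qHTS format: compounds tested as titrations against IL-1beta/TNF-alpha-activated HepG2 lysate JNK3 with biotin-GST-cJun substrate and 10 uM ATP at room temperature. Loss of anti-phospho-cJun AlphaScreen signal indicates inhibition.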

[7] = Cell Viability - N2a (AID 540); details: N2a mouse neuroblastoma cell viability; activity change, negative = cytotoxicity: at 92.2 µM (top of the series);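 note: plate controls were DMSO alone for no effect and tamoxifen control for full effect; nearly all actives have a fitted effect of over 45% in size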
Procedure, shortened: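 First, 1500 N2a cells per well incubate 5 hr at 37 °C; next, compounds are added and incubated 40 hr at 37 °C; finally CellTiter-Glo is added and luminescence read after 20 min, with AC50 derived by Hill modeling.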

[8] = Cell Viability - NIH 3T3 (AID 541); details: NIH 3T3 cell viability, qHTS; activity change, negative = cytotoxicity: at 92.2 µM (top of the series);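 note: plate controls were DMSO alone for no effect and tamoxifen positive control for full effect; nearly all actives have a fitted effect of over 25% in size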
Procedure, shortened: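 AC50 values reflect concentration-dependent loss of intracellular ATP in NIH 3T3 cells after 40 hr treatment in complete culture medium, quantified by luciferase-based luminescence.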

[9] = Cell Viability - HUV-EC-C (AID 542); note: % is set by controls: 0 for no effect and ±100 for the full control effect; nearly all actives have a fitted effect of over 35% in size
Procedure, shortened: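 Decrease in cellular ATP, quantified by luciferase luminescence, reflects toxicity in normal human vascular endothelial HUV-EC-C cells given compound for 40 hr in complete culture medium. Values are AC50s from concentration-response curves.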

[10] = Cell Viability - H-4-II-E (AID 543); note: % is set by controls: 0 for no effect and ±100 for the full control effect; nearly all actives have a fitted effect of over 35% in size
Procedure, shortened: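 Here, cytotoxicity is measured in the rat hepatoma line H-4-II-E as loss of intracellular ATP after 40 hr compound treatment, detected by luciferase luminescence.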

[11] = Cell Viability - SH-SY5Y (AID 544); details: SH-SY5Y neuroblastoma cell viability; viability change, negative = cytotoxic: at 92.2 µM (top of the series); note: nearly all actives have a fitted effect of over 55% in size
Procedure, shortened: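 Cytotoxicity is scored as a concentration-dependent fall in intracellular ATP in human SH-SY5Y cells treated 40 hr in complete culture medium. Potency is expressed as AC50 from a Hill equation fit.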

[12] = Cell Viability - Renal Proximal Tubule (AID 545); details: renal proximal tubule cells viability, primary cells of rat origin; activity change, negative = cytotoxicity: at 91.7 µM (top of the series); note: nearly all actives have a fitted effect of over 40% in size
Procedure, shortened: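 Rat kidney proximal tubule cells, freshly isolated; 1000 cells/well, 5 hr settle, compound 40 hr 37 °C. CellTiter-Glo 20 min RT, luminescence read. AC50 by standard Hill fit.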

[13] = Cell Viability - Mesenchymal (AID 546); details: mesenchymal cells viability, qHTS; activity change, negative = cytotoxicity: at 91.7 µM (top of the series);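 note: cells exposed to compound for 40 hours before reading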
Procedure, shortened: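 Human kidney mesenchymal cells from normal renal glomeruli, 1000 cells/well, rested 5 hr at 37 °C, then treated 40 hr at 37 °C in complete medium. Cellular ATP read by CellTiter-Glo luminescence; AC50 from Hill-equation fits.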

[14] = Cellular Toxicity (caspase-3) HepG2 (AID 654);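 note: cells exposed to compound for 16 hours before reading; 0% = DMSO alone and 100% = caspase signal from 100 µM tamoxifen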
Procedure, shortened: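 qHTS, HepG2, 1500 cells/well, complete medium; cpd 16 h 37 °C; Caspase-Glo 3/7, 20 min RT; lum. Norm: DMSO vs 100 uM tamoxifen; AC50 Hill fit.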

[15] = Cellular Toxicity (caspase-3) Jurkat (AID 655); details: Jurkat caspase-3 activation, luminescence; caspase-3 activation: at 92.2 µM (top of the series), DMSO = 0%, tamoxifen = 100%;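 note: cells exposed to compound for 16 h at 37 °C before reading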
Procedure, shortened: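 Luminescent caspase-3/7 readout (aminoluciferin substrate cleavage) in human T-cell leukemia Jurkat cells after 16 hr compound exposure. Concentration-response normalized to DMSO and 100 uM tamoxifen; AC50 by standard Hill equation.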

[16] = Cellular Toxicity (caspase-3) BJ (AID 658); details: Potency: caspase-3 activation;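 note: 0% = DMSO basal and 100% = 10 µM staurosporine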
Procedure, shortened: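 BJ human foreskin fibroblasts, 1000 cells/well, treated 16 hours at 37 °C in complete medium; caspase 3/7 activity by Caspase-Glo luminescence after 1 hr at room temperature. Normalized to DMSO and 10 uM staurosporine; AC50 from Hill fits.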

[17] = Cellular Toxicity (caspase-3) Mesangial (AID 660); details: mesangial cells, normalized: DMSO 0%, 100 µM tamoxifen 100%; at 91.7 µM (top of the series);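 note: combined caspase 3 and 7 activity read by Caspase-Glo luminescence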
Procedure, shortened: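 Concentration-response qHTS: compound-induced rise in caspase 3/7 luminescence in human mesangial cells after 16 h, normalized to DMSO and 100 uM tamoxifen controls.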

[18] = Cellular Toxicity (caspase-3) SK-N-SH (AID 661); details: SK-N-SH caspase-3 activation, qHTS; caspase-3 activation: at 91.7 µM (top of the series), DMSO as zero, staurosporine as full;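 note: 0% = DMSO basal and 100% = 10 µM staurosporine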
Procedure, shortened: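 Caspase 3/7 activation is measured as a luminescence increase from aminoluciferin released by substrate cleavage in SK-N-SH cells after 16 hr compound treatment; values are AC50 from concentration-response curves.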

[19] = Cellular Toxicity (caspase-3) H-4-II-E (AID 663); details: H-4-II-E rat hepatoma; Potency: caspase-3 activation; caspase-3 activation: at 92.2 µM (top of the series), scaled: DMSO 0%, 100 µM tamoxifen 100%;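 note: cells exposed to compound for 16 hr before readout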
Procedure, shortened: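 Rat hepatoma H-4-II-E cells (1500/well) plated 5 hr, then exposed to compound titrations for 16 hr at 37 °C. Caspase-Glo 3/7 luminescence read after 20 min at RT; data normalized to DMSO and 100 uM tamoxifen, AC50 from Hill fits.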

[20] = Cellular Toxicity (caspase-3) NIH 3T3 (AID 666);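 note: 0% = DMSO basal and 100% = 100 µM tamoxifen stimulation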
Procedure, shortened: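 Concentration-response qHTS in NIH 3T3 mouse fibroblasts scores caspase-3/7 activation as rising luminescence after 16 hr compound exposure. Signals are scaled between DMSO-only and 100 uM tamoxifen.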

[21] = Cellular Toxicity (caspase-3) Renal Proximal Tubule (AID 667);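 note: cells exposed to compound for 16 hours at 37 °C before detection; 0% = DMSO basal and 100% = 10 µM staurosporine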
Procedure, shortened: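 Luminescent caspase 3/7 signal from peptide-aminoluciferin cleavage measures apoptosis in freshly isolated rat kidney proximal tubule cells after 16 h compound exposure. Concentration-response data are normalized to DMSO and 10 uM staurosporine, and AC50 values come from Hill equation fits.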

Cc1cccc(O)c1C
inactive: Potency [1] > 92 µM | Potency [2] > 92 µM | Potency [3] > 92 µM | Potency [4] > 92 µM | Potency [5] > 92 µM | Potency [6] | Potency [7] | Potency [8] | Potency [9] | Potency [10] | Potency [11] | Potency [12] | Potency [13] | Potency [14] | Potency [15] | Potency [16] | caspase-3 activation [17] -0.758% | caspase-3 activation [18] -0.783% | caspase-3 activation [19] 0.768% | Potency [20] | outcome [21]
